Laboratory results reported in PubChem BioAssay (NCI).
The panel holds about 83,000 compounds, 20% with a hit somewhere; the sample as a whole holds those more often.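 Cell lines were cultured in 96-well plates, exposed to a single compound concentration, and assessed for percent growth 48 hours later.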 A number with no mark means an inactive call. The source made the active and inactive calls. Rule for the calls: active = growth percent below 10; inactive = the rest.

test system: M14 melanoma; experiment: NCI-60 one-dose screen, 48 h (100 = growth as untreated, 0 = no growth, -100 = all killed); conditions: 10 µM unless noted

SMILES	growth
O=C1C(Cl)=C(NCCCN2CCOCC2)C(=O)c2ccccc21	101%
COC(=O)c1cc(-c2ccc(C)cc2)n(C(=O)CSc2nc3sc(C(N)=O)c(C)c3c(=O)n2Cc2ccccc2)n1	102%
COc1cccc(OC)c1OC(=O)c1ccccc1	109%
Oc1ccc2ccccc2c1C1NN=C(c2ccccc2)S1 (stereo unspecified)	-8.91% (active)
CCCCC/C=C\C/C=C/CCCCCCCCNC(=O)Nc1ccc([N+](=O)[O-])cc1	77.9%
Clc1ccc(Nc2ccnc(N3CCN(c4ccnc5cc(Cl)ccc45)CC3)n2)cc1	33.7%
Cc1ccc(S(=O)(=O)N(c2ccc(Cl)cc2)c2ccc(Br)cc2C(=O)O)cc1	117%
CCN1CCN(C(=S)SCC(=O)Nc2nc3ccc(OC)cc3s2)CC1	112%
Cn1c2ccccc2c2nn(Cc3ccccc3)c(=O)nc21	104%
Clc1ccc2c(N3CCN(c4ccnc(NC5CCCCC5)n4)CC3)ccnc2c1	-43.7% (active)
Cn1c2ccccc2c2nn(C(=O)c3ccccc3)c(=O)nc21	104%
COc1ccc(OC2=C(C#N)C(=N)N3c4ccccc4Sc4ccccc4C3N2)cc1 (stereo unspecified)	105%
NC(=S)N/N=C1\c2ccccc2-c2c(F)c(F)c(F)c(F)c21	70.2%
NC(=O)c1cc(I)ccc1NC(=O)COc1ccc(Cl)cc1Cl	81.5%
CCC12CCC3c4ccc(O)cc4CCC3C1CC(O)C2O (stereo unspecified)	55%
O=C1NC(=O)C(CSc2ccccc2)(c2ccccc2)N1 (stereo unspecified)	105%
